# Measured values published in PubChem BioAssay (EPA / NIEHS).
# Values joined by “and” are separate entries in the source; they are usually repeats but may differ in a detail not shown here. Equal values may be shown once. Some compounds were tested as several samples or in several runs, with calls that do not always agree. Active and inactive are the calls of the source. Rule for the calls: active = hit-call score of the fitted dose curve at least 0.9, where 1 is the maximum; inactive = score below 0.9.
# How the values were obtained:
# [1] = read-out: Interleukin-8 (IL8), CXCL8 (gene 3576); experiment: BSK_BF4T_IL8: BioMAP Diversity Plus: BF4T Assay for Interleukin-8 (IL8) Biomarker Activity (AID 2284263); conditions: primary human bronchial epithelial cells with fibroblasts
# How it was run: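 Human bronchial epithelial cells with dermal fibroblasts co-culture; IL-8 measured by ELISA 24 hours after dosing, fitted vs DMSO. Cytotoxicity tracked in parallel cultures by SRB total-protein staining.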
# [2] = read-out: Interleukin-1 alpha (IL1a), IL1A (gene 3552); experiment: BSK_BF4T_IL1a: BioMAP Diversity Plus: BF4T Assay for Interleukin-1 alpha (IL1a) Biomarker Activity (AID 2284264); conditions: primary human bronchial epithelial cells with fibroblasts
# How it was run: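 Human bronchial epithelial cells co-cultured with dermal fibroblasts, dosed and read at 24 h. Secreted/surface IL-1α quantified by ELISA; gain-of-signal fitted relative to DMSO baseline. Parallel SRB total-protein staining tracked cytotoxicity.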
# [3] = read-out: Decorin, DCN (gene 1634); experiment: BSK_MyoF_Decorin: BioMAP Diversity Plus: MyoF Assay for Decorin Biomarker Activity (AID 2284265); conditions: primary human lung fibroblasts
# How it was run: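 Decorin protein was quantified by ELISA 24 h after chemical addition to primary human lung fibroblasts and analysed as increase over DMSO. Cytotoxicity was tracked in parallel cultures by SRB total-protein staining read at 560 nm.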
# [4] = read-out: KRT18 (gene 3875); experiment: BSK_BF4T_Keratin818: BioMAP Diversity Plus: BF4T Assay for Keratin 818 Biomarker Activity (AID 2284266); conditions: primary human bronchial epithelial cells with fibroblasts
# How it was run: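 Co-culture of human bronchial epithelial cells and dermal fibroblasts, chemical exposure 24 h. Keratin 8/18 measured by ELISA; positive-direction fit vs DMSO. SRB total protein run in parallel cultures for cytotoxicity.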
# [5] = read-out: Matrix Metallopeptidase 1 (MMP1), MMP1 (gene 4312); experiment: BSK_MyoF_MMP1: BioMAP Diversity Plus: MyoF Assay for Matrix Metallopeptidase 1 (MMP1) Biomarker Activity (AID 2284268); conditions: primary human lung fibroblasts
# How it was run: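 Human lung fibroblasts (MyoF system) exposed to chemical for 24 h in 96-well format; MMP1 biomarker quantified by ELISA, with activity fitted in the positive direction relative to DMSO baseline.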
# [6] = read-out: TIMP metallopeptidase inhibitor 1 (TIMP1), TIMP1 (gene 7076); experiment: BSK_MyoF_TIMP1: BioMAP Diversity Plus: MyoF Assay for TIMP metallopeptidase inhibitor 1 (TIMP1) Biomarker Activity (AID 2284269); conditions: primary human lung fibroblasts
# How it was run: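 Primary human lung fibroblasts, MyoF multiplex system; chemical exposure 24 h; TIMP-1 by ELISA; positive fitting direction vs DMSO control.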
# [7] = read-out: Matrix Metallopeptidase 1 (MMP1), MMP1 (gene 4312); experiment: BSK_BF4T_MMP1: BioMAP Diversity Plus: BF4T Assay for Matrix Metallopeptidase 1 (MMP1) Biomarker Activity (AID 2284270); conditions: primary human bronchial epithelial cells with fibroblasts
# How it was run: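 Co-culture of human bronchial epithelial cells and dermal fibroblasts; MMP-1 levels measured by ELISA 24 hours after chemical dosing, relative to DMSO. Cytotoxicity checked in parallel cultures by SRB total-protein staining.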
# [8] = read-out: Matrix Metallopeptidase 3 (MMP3), MMP3 (gene 4314); experiment: BSK_BF4T_MMP3: BioMAP Diversity Plus: BF4T Assay for Matrix Metallopeptidase 3 (MMP3) Biomarker Activity (AID 2284271); conditions: primary human bronchial epithelial cells with fibroblasts
# How it was run: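 Co-culture of human bronchial epithelial cells and dermal fibroblasts dosed 24 h; MMP-3 measured by ELISA, positive-direction fit versus DMSO. Cytotoxicity tracked by SRB total-protein staining (560 nm) in parallel cultures.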
# [9] = read-out: Tissue plasminogen activator (tPA), PLAT (gene 5327); experiment: BSK_BF4T_tPA: BioMAP Diversity Plus: BF4T Assay for Tissue plasminogen activator (tPA) Biomarker Activity (AID 2284272); conditions: primary human bronchial epithelial cells with fibroblasts
# How it was run: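 tPA level quantified by ELISA at 24 h post-treatment in bronchial epithelial/dermal fibroblast co-cultures, gain of signal scored against DMSO baseline. Parallel cultures stained with 0.1% SRB (560 nm) to flag overt cytotoxicity.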
# [10] = BSK_BF4T_SRB: Viability Assessment in the BioMAP Diversity Plus: BF4T Assay (AID 2284274); conditions: primary human bronchial epithelial cells with fibroblasts
# How it was run: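 Co-culture of human bronchial epithelial cells and dermal fibroblasts (BioMAP BF4T) exposed 24 h. Total protein by sulforhodamine B staining (0.1% SRB after 10% TCA fixation, 560 nm) in parallel cultures; fitted vs DMSO.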
# [11] = read-out: urokinase Plasminogen Activator (uPA), PLAU (gene 5328); experiment: BSK_BF4T_uPA: BioMAP Diversity Plus: BF4T Assay for urokinase Plasminogen Activator (uPA) Biomarker Activity (AID 2284275); conditions: primary human bronchial epithelial cells with fibroblasts
# How it was run: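 Co-culture of human bronchial epithelial cells and dermal fibroblasts; uPA quantified by ELISA 24 hours after dosing, fitted relative to DMSO. Parallel SRB total-protein staining assessed overt cytotoxicity.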
# [12] = read-out: Matrix Metallopeptidase 9 (MMP9), MMP9 (gene 4318); experiment: BSK_BF4T_MMP9: BioMAP Diversity Plus: BF4T Assay for Matrix Metallopeptidase 9 (MMP9) Biomarker Activity (AID 2284276); conditions: primary human bronchial epithelial cells with fibroblasts
# How it was run: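 Co-culture of human bronchial epithelial cells and dermal fibroblasts dosed for 24 h; MMP-9 quantified by ELISA and fitted upward versus DMSO. Cytotoxicity monitored in parallel cultures by SRB total-protein staining at the biomarker time point.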
# [13] = read-out: Interleukin-8 (IL8), CXCL8 (gene 3576); experiment: BSK_IMphg_IL8: BioMAP Diversity Plus: IMphg Assay for Interleukin-8 (IL8) Biomarker Activity (AID 2284277); conditions: primary human endothelial cells with macrophages
# How it was run: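 Co-culture of human venular endothelial cells and macrophages exposed to chemicals for 24 h; IL-8 quantified by ELISA and compared against the DMSO baseline, with SRB total-protein staining in parallel cultures for cytotoxicity.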
# [14] = read-out: Intercellular Adhesion Molecule 1 (ICAM1), ICAM1 (gene 3383); experiment: BSK_BE3C_ICAM1: BioMAP Diversity Plus: BE3C Assay for Intercellular Adhesion Molecule 1 (ICAM1) Biomarker Activity (AID 2284278); conditions: primary human bronchial epithelial cells;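 for outcome: cell-surface ICAM-1 protein level quantified by ELISA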
# How it was run: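 Primary human bronchial epithelial cells in BE3C system, 24 h after chemical dosing; cell-surface ICAM-1 measured by ELISA relative to DMSO. Parallel SRB staining (0.1% SRB after 10% TCA fixation, read at 560 nm) assessed cytotoxicity.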
# [15] = read-out: Interferon-inducible T-cell alpha chemoattractant (ITAC), CXCL11 (gene 6373); experiment: BSK_BE3C_ITAC: BioMAP Diversity Plus: BE3C Assay for Interferon-inducible T-cell alpha chemoattractant (ITAC) Biomarker Activity (AID 2284279); conditions: primary human bronchial epithelial cells
# How it was run: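 Steps: dose human bronchial epithelial cells with chemical; incubate 24 h; measure I-TAC by ELISA; fit endpoint in positive direction against DMSO control. Cytotoxicity was checked in parallel cultures by SRB staining at harvest.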
# [16] = read-out: Interleukin-8 (IL8), CXCL8 (gene 3576); experiment: BSK_BE3C_IL8: BioMAP Diversity Plus: BE3C Assay for Interleukin-8 (IL8) Biomarker Activity (AID 2284280); conditions: primary human bronchial epithelial cells
# How it was run: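 Primary human bronchial epithelial cells (BE3C system) exposed 24 h; IL-8 measured by ELISA and fitted in positive direction versus DMSO. Overt cytotoxicity assessed by SRB total-protein staining in parallel cultures.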
# [17] = read-out: Epidermal growth factor receptor (EGFR), EGFR (gene 1956); experiment: BSK_BE3C_EGFR: BioMAP Diversity Plus: BE3C Assay for Epidermal growth factor receptor (EGFR) Biomarker Activity (AID 2284281); conditions: primary human bronchial epithelial cells
# How it was run: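 Human primary bronchial epithelial cells (BE3C system) dosed with chemicals; EGFR measured by ELISA at 24 h, fitted in the positive direction relative to DMSO. Cytotoxicity tracked in parallel cultures by SRB total-protein staining.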
# [18] = read-out: KRT18 (gene 3875); experiment: BSK_BE3C_Keratin818: BioMAP Diversity Plus: BE3C Assay for Keratin 818 Biomarker Activity (AID 2284282); conditions: primary human bronchial epithelial cells
# How it was run: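 Primary human bronchial epithelial cells treated 24 h; Keratin 8/18 quantified by ELISA, fit relative to DMSO. Cytotoxicity tracked in parallel cultures by sulforhodamine B total-protein staining.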
# [19] = BSK_MyoF_SRB: Viability Assessment in the BioMAP Diversity Plus: MyoF Assay (AID 2284267); conditions: primary human lung fibroblasts;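 note: total protein by SRB absorbance in parallel cultures as cytotoxicity measure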
# How it was run: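 Human lung fibroblasts, 24 h after chemical dosing; total protein measured by 0.1% sulforhodamine B staining after 10% TCA fixation, read at 560 nm, fitted relative to DMSO baseline.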
# [20] = read-out: Plasminogen Activator Inhibitor-1 (PAI1), SERPINE1 (gene 5054); experiment: BSK_BF4T_PAI1: BioMAP Diversity Plus: BF4T Assay for Plasminogen Activator Inhibitor-1 (PAI1) Biomarker Activity (AID 2284273); conditions: primary human bronchial epithelial cells with fibroblasts
# How it was run: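 Co-culture of human bronchial epithelial cells and dermal fibroblasts exposed to compound for 24 h. PAI-1 measured by ELISA; activity fitted in positive direction versus DMSO. Parallel SRB staining assessed overt cytotoxicity.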
smiles,measurement,setting,value
FC(F)(F)C(F)(F)C(F)(F)C(F)(F)C(F)(F)C(F)(F)CC1CO1 (stereo not drawn),outcome,[1],inactive
same,outcome,[2],inactive
same,outcome,[3],inactive
same,outcome,[4],inactive
same,outcome,[5],inactive
same,outcome,[6],inactive
same,outcome,[7],inactive
same,outcome,[8],inactive
same,outcome,[9],inactive
same,outcome,[10],inactive
same,outcome,[11],inactive
same,outcome,[12],inactive
same,outcome,[13],inactive
same,outcome,[14],inactive
same,outcome,[15],inactive
same,outcome,[16],inactive
same,outcome,[17],inactive
same,outcome,[18],inactive
FC(F)(F)C(F)(F)CNCC(F)(F)C(F)(F)F,outcome,[1],inactive
same,outcome,[2],inactive
same,outcome,[3],inactive
same,outcome,[4],inactive
same,outcome,[19],inactive
same,outcome,[5],inactive
same,outcome,[6],inactive
same,outcome,[8],inactive
same,outcome,[9],inactive
same,outcome,[20],inactive
same,outcome,[10],inactive
same,outcome,[12],inactive
same,outcome,[13],inactive
same,outcome,[14],inactive
same,outcome,[15],inactive
same,outcome,[16],inactive
same,outcome,[17],inactive
same,outcome,[18],inactive
OCCCC(F)(F)C(F)(F)C(F)(F)F,outcome,[1],inactive
same,outcome,[2],inactive
same,outcome,[3],inactive
same,outcome,[4],inactive
same,outcome,[5],inactive
same,outcome,[6],inactive
same,outcome,[8],inactive
same,outcome,[9],inactive
same,outcome,[11],inactive
same,outcome,[12],inactive
same,outcome,[13],inactive
same,outcome,[14],inactive
same,outcome,[15],inactive
same,outcome,[16],inactive
same,outcome,[17],inactive
same,outcome,[18],inactive
CCCCCCCCC(F)(F)C(F)(F)C(F)(F)C(F)(F)C(F)(F)C(F)(F)F,outcome,[1],inactive
same,outcome,[2],inactive
same,outcome,[3],inactive
same,outcome,[4],inactive
same,outcome,[19],inactive
same,outcome,[5],inactive
same,outcome,[7],inactive
same,outcome,[8],inactive
same,outcome,[9],inactive
same,outcome,[10],inactive
same,outcome,[12],inactive
same,outcome,[13],inactive
same,outcome,[14],inactive
same,outcome,[15],inactive
same,outcome,[16],inactive
same,outcome,[17],inactive
same,outcome,[18],inactive
OCCCC(F)(F)C(F)(F)C(F)(F)C(F)(F)C(F)(F)C(F)(F)C(F)(F)F,AC50,[1],40.5 µM (active) and 45.3 µM (active)
same,AC50,[2],51.6 µM (active) and 55.4 µM (active)
same,AC50,[3],51.2 µM (active) and 52.2 µM (active)
same,AC50,[4],23.7 µM (active) and 47.1 µM (active)
same,AC50,[19],44.8 µM (active) and 56.2 µM (active)
same,AC50,[5],48 µM (active)
same,outcome,[5],inactive
same,AC50,[6],54.9 µM (active) and 47.5 µM (active)
same,AC50,[8],57.5 µM (active) and 32.4 µM (active)
same,AC50,[9],56.6 µM (active) and 47.7 µM (active)
same,AC50,[11],47.8 µM (active) and 45.7 µM (active)
same,AC50,[12],44.8 µM (active) and 55.3 µM (active)
same,AC50,[13],47.5 µM (active)
same,outcome,[13],inactive
same,AC50,[14],53.8 µM (active) and 51.3 µM (active)
same,AC50,[15],45.9 µM (active) and 46.9 µM (active)
same,AC50,[16],37.1 µM (active) and 43 µM (active)
same,AC50,[17],20.4 µM (active) and 47.3 µM (active)
same,AC50,[18],50.6 µM (active) and 48.5 µM (active)
